From PubChem BioAssay
The source made the active and inactive calls.

Key:
Albumin (Bos taurus) = Albumin (Bos taurus) (UniProt P02769); test: bovine serum albumin binders on microarray, profiling panel, artefact control for SMM control protein annotation, biochemical, small-molecule microarray, Alexa647 label, 635/667 nm fluorescence (AID 1118); details: BSA-A647 binding, fluorescence 635 nm, higher = more signal;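 note: score merges 667 nm emission intensity and signal-to-noise per printed compound spot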
[1] = small-molecule microarray binders of probe aXIP, primary screen, biochemical, NeuroSMM set, 635/667 nm fluorescence (AID 1119); details: higher = more signal, called active from +8 up or from −8 down;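 note: probe is the protein aXip251-270 applied at 1 µg/mL to compound-printed slides; binding of probe to printed compounds measured as 667 nm fluorescence plus signal to noise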
[2] = small-molecule binders of probe aNOTCH3, primary screen, biochemical, small-molecule microarray, 635/667 nm fluorescence (AID 1120); details: higher = more signal;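 note: probe is a biotin-tagged antibody raised against NOTCH3 rather than NOTCH3 protein; score merges spot fluorescence near 667 nm with spot signal to noise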
[3] = small-molecule binders of probe aNOTCH2, primary screen, biochemical, small-molecule microarray, 635/667 nm fluorescence (AID 1121); details: higher = more signal;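 note: score merges feature fluorescence read at 667 nm with its signal to noise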
[4] = molecular target: Carbonic anhydrase 2 (Homo sapiens) (UniProt P00918); test: CAII small-molecule binders, profiling panel, biochemical, small-molecule microarray, Alexa647-labelled CAII (AID 1122); details: CAII-A647 binding fluorescence, higher = more signal
[5] = COS7 lysate on small-molecule microarray, probe aHis, 635 nm (AID 1123); details: COS7 cell lysate, fluorescence, higher = more signal;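 note: z-score combines 667nm fluorescence intensity with signal-to-noise per printed compound spot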
[6] = compound binding in COS7 lysate, probe aLAP1, primary screen, cell lysate, small-molecule microarray (AID 1124); details: probe aLAP1, fluorescence, higher = more signal;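 note: lysate comes from COS7 cells expressing LAP1 and is applied at 0.3 µg/mL; score merges spot fluorescence near 667 nm with signal-to-noise over triplicate slides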
Sam68 (KHDRBS1) = test: Sam68 small-molecule binders, primary screen, biochemical, small-molecule microarray, 635 nm fluorescence (AID 1125); details: small-molecule microarray binding, higher = more signal;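 note: score merges 667 nm channel intensity with signal to noise over triplicate slides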
[7] = tested on: Chordin-like protein 2 (CHRDL2); test: CHRDL2 small-molecule binders, primary screen, biochemical, small-molecule microarray, 635 nm fluorescence (AID 1126); details: small-molecule microarray binding, fluorescence 635 nm; higher = more signal;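 note: printed compound slides probed with Chrdl2 protein at 4 µg/mL for 1 h at 4 C; score merges 667 nm emission intensity with signal to noise over three replicate slides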
[8] = molecular target: Concanavalin-A (Canavalia ensiformis) (UniProt P02866); test: ConA small-molecule binders, primary screen, artefact control for SMM control protein annotation, biochemical, small-molecule microarray, Alexa647 label, 635 nm (AID 1127); details: ConA-A647 binding fluorescence, higher = more signal;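 note: z combines 667 nm emission intensity with signal-to-noise across three replicate slides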
[9] = anti-His antibody binders, primary screen, artefact control for SMM control protein annotation, biochemical, small-molecule microarray, 635 nm fluorescence (AID 1128); details: anti-His Alexa647 antibody binding, higher = more signal;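 note: score merges feature fluorescence with signal-to-noise for each printed compound spot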
[10] = tested on: Human papillomavirus type 1a E7 protein (residues 1-88); test: HPV1a E7 small-molecule binders, primary screen, biochemical, small-molecule microarray, residues 1-88, 635 nm (AID 1129); details: small-molecule microarray binding, fluorescence 635 nm; higher = more signal
[11] = molecular target: Focal adhesion kinase 1 (Homo sapiens) (UniProt Q05397); test: small-molecule microarray binders of FAK, primary screen, biochemical, 635/667 nm fluorescence, BSA, DTT (AID 1130); details: PTK2 binding, 635 nm fluorescence, higher = more signal;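 note: composite of spot emission at 667 nm and signal to noise over triplicate slides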
[12] = tested on: Fibrinogen (Alexa647-labelled); test: fibrinogen binders on compound microarrays, profiling panel, artefact control for SMM control-protein annotation, biochemical, small-molecule microarray, 635/667 nm fluorescence (AID 1131); details: fibrinogen-A647 binding fluorescence, higher = more signal;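 note: z-score merges 667 nm fluorescence with per-spot signal-to-noise over triplicate slides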
[13] = molecular target: Follistatin (Homo sapiens) (UniProt P19883); test: follistatin binders on small-molecule microarrays, primary screen, biochemical, small-molecule microarray, 635/667 nm fluorescence (AID 1132); details: FST binding, 635 nm fluorescence, higher = more signal
[14] = molecular target: Fibroblast growth factor 2 (Homo sapiens) (UniProt P09038); test: FGF2 binders on small-molecule microarrays, primary screen, biochemical, small-molecule microarray, 635/667 nm fluorescence (AID 1133); details: small-molecule microarray binding, FGF2, fluorescence 635/667; higher = more signal
[15] = mitochondrial membrane potential change in A549 cells, profiling panel, cell-based, JC-1 fluorescence, basal, 24 h, 100 nL (AID 1138); details: higher = more signal;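 note: A549 lung adenocarcinoma cells under basal conditions with no added stimulus; test concentration not given here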
Lefty1 = Lefty1 binders on small-molecule microarrays, primary screen, biochemical, small-molecule microarray, 635/667 nm fluorescence (AID 1139); details: small-molecule microarray binding, fluorescence 635/667; higher = more signal
[16] = tested on: wheat germ agglutinin (Triticum aestivum), Alexa647-labelled; test: wheat germ agglutinin binders on compound microarrays, profiling panel, artefact control for SMM control-protein annotation, biochemical, small-molecule microarray, 635/667 nm fluorescence (AID 1140); details: WGA-A647 binding, 635 nm fluorescence, higher = more signal;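 note: score merges 667 nm feature emission with signal to noise over triplicate slides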
[17] = molecular target: Luciferin 4-monooxygenase (Photinus pyralis) (UniProt P08659); test: firefly luciferase enzyme inhibitors, primary screen, biochemical, luminescence, purified enzyme, 2006 set (AID 1141); details: SteadyGlo luminescence, 30 min, higher = more signal, called active from +8 up or from −8 down;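 note: cell-free assay with purified firefly luciferase at 100 ng per well in PBS; test concentration not given here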
Luciferin 4-monooxygenase (Photinus pyralis), sequence (P08659 whole entry, looked up): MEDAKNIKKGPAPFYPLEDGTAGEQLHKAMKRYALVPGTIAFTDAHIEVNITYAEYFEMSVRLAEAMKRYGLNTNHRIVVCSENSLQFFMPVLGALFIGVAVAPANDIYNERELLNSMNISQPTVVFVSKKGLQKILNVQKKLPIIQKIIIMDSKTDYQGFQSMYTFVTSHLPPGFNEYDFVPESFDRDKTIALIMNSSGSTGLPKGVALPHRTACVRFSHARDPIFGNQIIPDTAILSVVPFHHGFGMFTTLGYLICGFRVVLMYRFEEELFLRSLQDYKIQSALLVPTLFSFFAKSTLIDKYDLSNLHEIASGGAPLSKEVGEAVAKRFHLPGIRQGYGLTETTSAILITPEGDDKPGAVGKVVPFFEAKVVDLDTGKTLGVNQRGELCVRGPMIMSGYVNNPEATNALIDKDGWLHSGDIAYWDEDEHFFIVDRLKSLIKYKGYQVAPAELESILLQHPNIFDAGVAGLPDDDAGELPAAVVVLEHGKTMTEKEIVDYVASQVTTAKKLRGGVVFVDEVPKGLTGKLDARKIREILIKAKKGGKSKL

Concanavalin-A (Canavalia ensiformis), sequence (P02866 whole entry, looked up): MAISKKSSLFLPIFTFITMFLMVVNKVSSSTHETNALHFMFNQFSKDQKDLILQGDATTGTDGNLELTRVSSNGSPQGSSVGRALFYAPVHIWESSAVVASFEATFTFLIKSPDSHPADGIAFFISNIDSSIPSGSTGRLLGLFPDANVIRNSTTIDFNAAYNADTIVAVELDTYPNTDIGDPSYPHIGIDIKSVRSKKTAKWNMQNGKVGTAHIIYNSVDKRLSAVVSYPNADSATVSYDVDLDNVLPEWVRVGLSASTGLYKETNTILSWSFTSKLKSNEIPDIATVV
Fibroblast growth factor 2 (Homo sapiens), sequence (P09038 whole entry, looked up): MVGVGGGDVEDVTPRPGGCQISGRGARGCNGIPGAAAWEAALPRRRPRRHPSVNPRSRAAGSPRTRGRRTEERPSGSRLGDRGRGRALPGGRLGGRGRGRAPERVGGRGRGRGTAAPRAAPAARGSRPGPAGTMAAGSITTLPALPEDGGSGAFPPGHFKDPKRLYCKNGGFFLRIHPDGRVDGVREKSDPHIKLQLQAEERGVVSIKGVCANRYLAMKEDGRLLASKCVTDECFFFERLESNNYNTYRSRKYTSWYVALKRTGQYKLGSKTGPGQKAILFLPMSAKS
Follistatin (Homo sapiens), sequence (P19883 whole entry, looked up): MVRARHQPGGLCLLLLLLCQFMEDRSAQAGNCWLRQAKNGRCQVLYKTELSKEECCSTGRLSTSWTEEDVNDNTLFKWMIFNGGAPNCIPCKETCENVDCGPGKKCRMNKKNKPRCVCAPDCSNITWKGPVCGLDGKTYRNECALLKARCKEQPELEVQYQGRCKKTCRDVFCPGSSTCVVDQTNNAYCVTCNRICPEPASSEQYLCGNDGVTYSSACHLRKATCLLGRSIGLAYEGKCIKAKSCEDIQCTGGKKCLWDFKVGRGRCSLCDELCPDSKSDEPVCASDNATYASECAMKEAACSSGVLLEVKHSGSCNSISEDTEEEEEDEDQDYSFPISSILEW
Albumin (Bos taurus), sequence (P02769 whole entry, looked up): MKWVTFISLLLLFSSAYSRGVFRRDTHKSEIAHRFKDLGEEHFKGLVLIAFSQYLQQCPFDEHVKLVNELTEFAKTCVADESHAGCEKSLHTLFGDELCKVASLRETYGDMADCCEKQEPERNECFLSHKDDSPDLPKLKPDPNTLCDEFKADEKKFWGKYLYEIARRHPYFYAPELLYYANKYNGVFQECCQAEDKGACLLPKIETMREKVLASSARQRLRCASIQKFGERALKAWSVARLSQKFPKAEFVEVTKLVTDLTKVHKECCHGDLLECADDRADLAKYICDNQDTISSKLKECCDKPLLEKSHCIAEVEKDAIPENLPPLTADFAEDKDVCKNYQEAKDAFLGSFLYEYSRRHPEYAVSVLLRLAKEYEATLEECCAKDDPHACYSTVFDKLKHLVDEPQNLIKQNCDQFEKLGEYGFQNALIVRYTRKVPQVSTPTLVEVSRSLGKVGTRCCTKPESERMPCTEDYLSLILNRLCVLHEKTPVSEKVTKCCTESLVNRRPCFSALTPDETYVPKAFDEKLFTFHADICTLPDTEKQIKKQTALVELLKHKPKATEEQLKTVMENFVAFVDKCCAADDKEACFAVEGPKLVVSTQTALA
Focal adhesion kinase 1 (Homo sapiens), sequence (Q05397 whole entry, looked up): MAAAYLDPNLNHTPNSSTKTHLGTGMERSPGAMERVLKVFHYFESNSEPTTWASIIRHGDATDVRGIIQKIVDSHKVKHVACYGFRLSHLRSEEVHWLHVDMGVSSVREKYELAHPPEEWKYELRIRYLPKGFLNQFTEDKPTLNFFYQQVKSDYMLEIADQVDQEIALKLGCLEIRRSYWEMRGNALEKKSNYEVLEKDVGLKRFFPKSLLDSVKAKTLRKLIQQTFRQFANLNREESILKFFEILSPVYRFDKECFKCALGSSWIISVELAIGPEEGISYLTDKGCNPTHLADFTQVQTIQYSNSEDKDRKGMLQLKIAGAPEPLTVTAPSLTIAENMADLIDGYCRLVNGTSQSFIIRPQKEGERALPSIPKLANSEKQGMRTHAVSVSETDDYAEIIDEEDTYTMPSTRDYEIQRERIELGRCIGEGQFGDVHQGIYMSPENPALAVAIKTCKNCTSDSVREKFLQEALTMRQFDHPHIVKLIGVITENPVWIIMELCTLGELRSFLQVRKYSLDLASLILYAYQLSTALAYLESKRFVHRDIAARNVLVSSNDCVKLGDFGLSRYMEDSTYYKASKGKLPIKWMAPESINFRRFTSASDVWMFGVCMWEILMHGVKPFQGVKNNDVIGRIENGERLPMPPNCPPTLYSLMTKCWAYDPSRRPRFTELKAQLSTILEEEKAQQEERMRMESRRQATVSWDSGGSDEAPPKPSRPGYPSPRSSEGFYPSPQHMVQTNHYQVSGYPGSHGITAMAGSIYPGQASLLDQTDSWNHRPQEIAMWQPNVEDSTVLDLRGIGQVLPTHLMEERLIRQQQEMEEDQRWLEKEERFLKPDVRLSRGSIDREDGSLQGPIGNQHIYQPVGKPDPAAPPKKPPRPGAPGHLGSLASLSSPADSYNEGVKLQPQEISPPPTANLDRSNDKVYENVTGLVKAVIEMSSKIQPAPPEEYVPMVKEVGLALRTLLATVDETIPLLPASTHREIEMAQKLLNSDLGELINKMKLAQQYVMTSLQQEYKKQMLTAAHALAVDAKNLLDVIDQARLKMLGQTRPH

Row | Compound | composite z-score (Albumin (Bos taurus)) | composite Z-score [1] | composite z-score [2] | composite z-score [3] | composite z-score [4] | composite z-score [5] | composite z-score [6] | composite z-score (Sam68 (KHDRBS1)) | composite z-score [7] | composite z-score [8] | composite z-score [9] | composite z-score [10] | composite z-score [11] | composite z-score [12] | composite z-score [13] | composite z-score [14] | z-score [15] | composite z-score (Lefty1) | composite z-score [16] | z-score [17]
1 | CC(C)NC(=O)[C@@]1(C)c2ccccc2C(=O)N(Cc2cc(F)cc(C(F)(F)F)c2)[C@H]1c1ccc(CO)cc1 | 0.293 | 0.74 (inactive) | 0.191 | -0.102 | 0.645 | 1.03 | 0.433 | 1.23 | 0.153 | 0.674 | 0.886 | 0.982 | 0.0792 | 0.335 | 0.677 | 1.67 | -0.483 | 0.0338 | 0.512 | 0.433 (inactive)
2 | CN1C(=O)C2C=CC(C(O)C(c3ccccc3)c3ccccc3)N(NC(=O)OC(C)(C)C)C2C1=O (stereo not given) | 1.03 | 1.84 (inactive) | 0.687 | 0.498 | 0.793 | 3.42 | 1 | 1.33 | 0.0789 | 1.19 | 1.88 | 1.18 | 0.666 | 0.973 | 1.03 | 0.0319 | -0.0852 | 0.895 | 1.09 | -0.0519 (inactive)
3 | CCc1cc2c(nc1CC)CCN(CCC(C)=NOC[C@@H](O)COCc1ccco1)C2 | -0.576 | -0.206 (inactive) | 1.03 | 0.31 | 0.193 | -0.988 | 0.377 | 0.226 | 1.57 | 0.212 | 1.31 | -0.952 | -0.439 | -0.19 | 1.47 | 1.53 | 1.69 | 1.53 | 0.182 | -0.85 (inactive)
4 | COC(=O)[C@H](C)NC(=O)CCC1CC(OC(=O)NCc2ccc3c(c2)OCO3)CC2(CCCC(COC(=O)NCCOc3ccccc3)O2)O1 (stereo not given in full) | 0.469 | 0.794 (inactive) | 0.14 | -0.0889 | 0.356 | 0.508 | 0.114 | 1.3 | 0.344 | 0.906 | 0.486 | 1.15 | 0.0281 | 0.59 | 0.463 | 1.09 | 1.09 | 0.735 | 0.262 | -0.314 (inactive)
5 | COc1ccccc1CN1C(=O)c2ccccc2[C@@]2(Cc3ccccc3N(C(C)C)C2=O)[C@@H]1c1ccc(CO)cc1 | 0.282 | 0.0371 (inactive) | -0.0581 | -0.117 | -0.0384 | 0.209 | 0.21 | -0.067 | -0.381 | 0.262 | -0.166 | -0.263 | -0.0604 | -0.586 | -0.13 | -0.609 | 0.427 | -0.404 | 0.57 | -1.08 (inactive)
6 | CC(CCC(=O)OC[C@H]1O[C@H](C#Cc2ccccc2)C=C[C@@H]1Oc1ccc(C)cc1)=NOC[C@@H](O)COCc1ccco1 | -0.515 | -0.142 (inactive) | -0.781 | -0.306 | -0.451 | -0.128 | -0.547 | -1.96 | -3.83 | -3.95 | -1.01 | -0.569 | -1.1 | -2.18 | -2.24 | -3.21 | -0.718 | -2.17 | -0.452 | -0.889 (inactive)
7 | O=C1C2=CC[C@H]3C(=O)N(Cc4ccc5c(c4)OCO5)C(=O)[C@H]3[C@H]2[C@H](O)[C@@H]2O[C@H]12 | -0.176 | 0.0248 (inactive) | -0.0229 | -0.14 | -0.0365 | -0.142 | 0.397 | 0.21 | 0.529 | 0.534 | 1.06 | 0.383 | 0.009 | 0.459 | 0.281 | 0.597 | 0.738 | 0.408 | -0.0306 | -0.272 (inactive)
8 | C/C=C\[C@@H](NCc1ccccc1Br)[C@@H](O)Cc1ccccc1 | 0.099 | 0.168 (inactive) | -0.221 | -0.13 | -0.263 | -0.103 | -0.0543 | -0.636 | -1.02 | -0.342 | -0.13 | -0.469 | -0.119 | -0.641 | -0.604 | -1.4 | -1.4 | -0.972 | -0.819 | 0.979 (inactive)
9 | O=C1O[C@@H](c2ccccc2)[C@@H](c2ccccc2)N2[C@@H](c3ccccc3OCCO)[C@]3(C(=O)Nc4ccc(C#CCCO)cc43)[C@@H](C(=O)O)[C@H]12 | 0.682 | 0.215 (inactive) | 1.14 | 0.473 | 0.58 | 1.51 | 0.133 | 1.2 | 0.553 | 1.15 | 2.14 | 1.18 | 0.459 | 0.923 | 0.89 | 0.598 | -0.406 | 1.37 | 0.365 | -0.703 (inactive)
10 | CC(CCN1CCCCc2nc(C)c(C)cc21)=NOC(C)CN1CCCc2nc(C)c(C)cc21 (stereo not given) | 0.493 | 1.69 (inactive) | 0.721 | 0.153 | 0.533 | 1.79 | 0.257 | 1.29 | 1.2 | 1.14 | -0.756 | 1.12 | 0.671 | 0.651 | 1.36 | 0.97 | -0.12 | 1.45 | 0.766 | -0.0885 (inactive)
11 | COc1ccc(O[C@@H]2[C@H](O)CO[C@H]2C=CC#Cc2ccccc2)cc1 | -0.0002 | 0.497 (inactive) | -0.166 | -0.171 | 0.177 | 0.297 | 0.0594 | -0.016 | 0.229 | -0.301 | 1.1 | -0.253 | -0.267 | 0.73 | 0.356 | 0.341 | -0.0963 | 0.407 | 0.535 | -0.391 (inactive)
